Screens (PubChem BioAssay)
An excerpt weighted towards active compounds, which were near 4% of everything screened.
Bst PK mod – pyruvate kinase (B. stearothermophilus) modulation. AID 361. Potency, µM. 51,000 tested, 1.2% active. purified pyruvate kinase, luminescence ATP production; ribose 5-phosphate activator present at AC10; in the data active = potency below about 11 µM; inconclusive = mostly about 12 µM to 25 µM;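 the screen sought inhibitors and activators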;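 also: scaled between full activation by ribose 5 phosphate and full inhibition by luteolin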
Caspase-7 inhib – allosteric or competitive inhibitors of human caspase-7. P55210. recombinant caspase-7, Ac-DEVD-AFC fluorescence rate. Potency, µM (top dose mostly 57.5 µM), without a hit: at the highest dose activity change, negative = inhibition, usual class: inhibitors. 75,000 tested, 0.02% active; active = well fitted inhibition curve with a large enough effect in the main read-out, with a control signal flat, not every such curve was filed as active; inconclusive = small, poorly fitted or top-dose-only effect, or a change in a side signal; also: % of control where 0% means no effect
TSHR agonist – agonists of human thyroid stimulating hormone receptor. HEK293-CNG-TSHR cells (CNG channel as cAMP sensor), membrane potential dye, cAMP. Potency, µM (highest dose often 57.1 µM), for inactives: at the top dose activation, usual class: activators. 73,000 tested, 0.48% active; active = well fitted activation curve with a large enough effect in the main read-out, with a control signal flat, not every such curve was filed as active; inconclusive = small, poorly fitted or top-dose-only effect, or a change in a side signal; inactive = no such curve, though single readings can be large or run the other way; % of control where 0% means no effect;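 also: the control signal comes from parental cells without the receptor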
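HEK 293 cells stably expressing TSHR and a modified CNG channel, with CNG-only parental cells as counterscreen, were preloaded 60 min at room temperature with membrane potential dye containing 100 uM RO 20-1724. Compound exposure was 30 min, and depolarization was read as fluorescence at 590 nm.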
GBA mod – human lysosomal glucosylceramidase modulation; AID 360; Potency, µM; P04062; purified enzyme, resorufin glucoside fluorescence (screen aimed at inhibitors), 20 min; 48,000 tested, 1.1% active; in the data active = potency below about 15 µM; inconclusive = mostly about 16 µM to 33 µM;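 also: the screen sought inhibitors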
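Compounds titrated against 0.2 nM normal enzyme, 30 uM resorufin beta-D-glucopyranoside substrate, citrate/phosphate buffer with taurocholate and tween-20, pH 5.9. Reaction ran 20 min at room temperature; fluorescence (Ex 548/Em 600) gave AC50.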
Casp1 inh – blocks human caspase-1 allosterically or competitively. Potency, µM (doses to about 57.5 µM), without a hit: top-dose activity change, negative = inhibition, most hits filed as inhibitors. 75,000 tested, 0.03% active. AID 900. Caspase-1 enzyme, Ac-WEHD-AFC fluorogenic rate;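 also: plate controls were vehicle for no effect and no substrate for full effect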
Target sequence (P29466 120-297 limits assumed): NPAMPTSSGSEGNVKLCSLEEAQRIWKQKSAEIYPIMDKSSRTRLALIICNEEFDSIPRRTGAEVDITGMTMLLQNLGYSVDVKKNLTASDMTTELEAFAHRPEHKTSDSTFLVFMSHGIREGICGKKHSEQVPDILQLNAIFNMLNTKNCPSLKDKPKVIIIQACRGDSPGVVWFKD
Target sequence (P29466 317-404 limits assumed): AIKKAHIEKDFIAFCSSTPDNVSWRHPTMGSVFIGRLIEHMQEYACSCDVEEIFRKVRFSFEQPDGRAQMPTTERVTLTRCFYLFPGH
HEK293 cAMP ctrl – raises cAMP in parental HEK293 cells, TSHR agonist counter-screen | parental HEK293 CNG cAMP sensor, membrane potential fluorescence | Potency, µM (doses to about 57.1 µM), without a hit: at the highest dose activation, actives largely listed as activators | 73,000 tested, 2.5% active; also: % of control where 0% means no effect; nearly all actives have a fitted effect of over 55% in size
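Counterscreen for endogenous-receptor signalling: CNG-channel HEK 293 cells report cAMP rise by membrane depolarization. After 60 min dye equilibration with 100 uM RO 20-1724, compounds incubated 30 min before bottom-read fluorescence at 590 nm.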
* hit, by the source's call; [ ] = another dose, or the depositor's remark. Unless noted, calls follow the shape of the dose curve; as a rule, active = well fitted curve in the direction sought with a large enough effect; inconclusive = small, poorly fitted or top-dose-only effect, or another doubt; inactive = no such curve, though single readings can be large; an effect the other way counts as inactive or inconclusive. Potency is read from the fitted curve at half-maximal effect.

`CCOC(=O)C1CCN(c2ncnc3c2oc2ccccc23)CC1` gave Bst PK mod inactive, Caspase-7 inhib -2%, TSHR agonist inconclusive, Casp1 inh 0% and HEK293 cAMP ctrl 25µM*.
Cc1cc(C(=O)COc2ccc(-c3nnco3)cc2)c(C)n1Cc1ccccc1 was read as Bst PK mod >57, Caspase-7 inhib -3%, TSHR agonist inconclusive, GBA mod inconclusive, Casp1 inh -3% and HEK293 cAMP ctrl 13µM*.
`CCOc1ccc(-n2c(-c3ccco3)n[nH]c2=S)cc1` gave Bst PK mod 9.4*, Caspase-7 inhib -1%, GBA mod >77, Casp1 inh -3% and HEK293 cAMP ctrl 0%.
`CCOc1ccc2cc(C#N)c(SCC(=O)N3CCOCC3)nc2c1` gave Bst PK mod inactive, Caspase-7 inhib -2%, TSHR agonist 6%, GBA mod >77, Casp1 inh -6% and HEK293 cAMP ctrl 10%.
CCc1cc2ccccc2nc1SCC(=O)Nc1cc(C)on1 was read as Bst PK mod >57, Caspase-7 inhib 0%, TSHR agonist inconclusive, GBA mod >77, Casp1 inh 0% and HEK293 cAMP ctrl 25µM*.
`COc1ccc2c(c1)c(CC(=O)O)c(C)n2Cc1ccc(F)cc1` gave Caspase-7 inhib 1%, TSHR agonist inconclusive, Casp1 inh 0% and HEK293 cAMP ctrl inconclusive.
Cc1cc(O)c(C=O)c2c1C(=O)Oc1c(COC(=O)/C=C/C(=O)O)c(O)c(C(=O)O)c(C)c1O2 was read as Caspase-7 inhib 0% and Casp1 inh 4%.
For O=C(NC1CCCCCC1)c1c(O)c2ccccc2[nH]c1=O the results were Caspase-7 inhib 1%, TSHR agonist 9%, GBA mod 11*, Casp1 inh -2% and HEK293 cAMP ctrl 12%.
Screening CNc1oc(-c2ccc(Cl)cc2)nc1C#N returned Bst PK mod 3.1*.
Screening COc1ccc2c(c1)c(C(=O)N1CCN(C)CC1)c(C)n2-c1ccccc1 returned Bst PK mod >57, Caspase-7 inhib 0%, TSHR agonist 23%, GBA mod 12*, Casp1 inh -1% and HEK293 cAMP ctrl 31%.
`COc1ccccc1-c1nc2s/c(=C\c3cccs3)c(=O)n2n1` gave Caspase-7 inhib -14%, GBA mod 5.8*, Casp1 inh -9% and HEK293 cAMP ctrl -4%.
For CCC(C)C(=O)N1CCc2cc(-c3csc(N)n3)ccc21 (stereo unspecified) the results were Bst PK mod 8.1*, Caspase-7 inhib 0%, TSHR agonist -9%, GBA mod inconclusive, Casp1 inh -3% and HEK293 cAMP ctrl -7%.
`Cn1c(C(=O)NCc2ccco2)cc2c(=O)[nH]c3ccccc3c21` gave Bst PK mod 4.4*, Caspase-7 inhib -1%, TSHR agonist 0%, GBA mod >77, Casp1 inh -2% and HEK293 cAMP ctrl 3%.
For Cc1nc2nc(-c3ccccc3)cn2nc1C the results were Bst PK mod inactive, Caspase-7 inhib inconclusive, TSHR agonist inconclusive, GBA mod >77 and HEK293 cAMP ctrl inconclusive.
CC(C)[C@@H]1OC(=O)C=CC=CC=CC=CC=CC[C@@H](O)[C@H](C)[C@@H](O)C[C@H](O)C[C@H](O)C[C@H](O)C[C@H](O)C[C@H](O)C[C@H](O)C=C[C@@H]1C was read as TSHR agonist -4%[11.4 µM] and HEK293 cAMP ctrl -7%[11.4 µM].
`Cc1cc(/C=N/n2cnnc2)c(C)n1-c1ccc(OCc2ccc(F)cc2)cc1` gave Caspase-7 inhib -5%, TSHR agonist inconclusive, Casp1 inh -4% and HEK293 cAMP ctrl inconclusive.
Screening O=C1NCCCC2c3c(cc(Br)c(O)c3Br)OC12N1CCOCC1 (stereo unspecified) returned Bst PK mod >57, Caspase-7 inhib 0%, TSHR agonist 2%, GBA mod >77, Casp1 inh -2% and HEK293 cAMP ctrl 4%.
